In experiment [1] the target is Cellular tumor antigen p53 (Homo sapiens) (UniProt P04637). Briefly: Primary qHTS for small molecule compounds that upregulate eGFP-tagged delta133p53alpha (in N-terminal) cells. (AID 2060322). Also: nearly all actives have a fitted effect of over 75% in size. Also: potency is read from the fitted curve at half-maximal effect.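 As to activation: series mostly up to about 56 µM; 0% = DMSO vehicle and 100% = reference activator.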 Conditions: NCI-H358 eGFP-delta133p53alpha fluorescence, 24 h; activation: hits give high values. A digest of the protocol:
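NCI-H358 cells pre-induced 24 h with 10 ng/ml doxycycline to express N-terminal eGFP-delta133p53alpha, then dosed 24 h at 37C without doxycycline; fixed, Hoechst-stained, GFP intensity by laser scanning cytometry, normalized to DMSO (0%) and 57.5 uM 5-azacytidine (100%).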
A general note: In qHTS, concentration-response curves come from the screen itself.

The target of experiment [2] is Aldehyde dehydrogenase, mitochondrial (Homo sapiens) (UniProt P05091). Briefly: qHTS for Inhibitors of the Aldehyde Dehydrogenase Family (ALDH2) Primary screen (AID 2061308).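 Also: plate controls were vehicle for no effect and reference inhibitor for full effect; nearly all actives have a fitted effect of over 55% in size.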
For experiment [3], the target named is Retinaldehyde dehydrogenase 3 (Homo sapiens) (UniProt P47895). Briefly: qHTS for Inhibitors of the Aldehyde Dehydrogenase Family (ALDH1A3) Validation screen (AID 2061312). Also: % is scaled to controls: 0 for no effect and ±100 for the full control effect; nearly all actives have a fitted effect of over 45% in size.
For experiment [4] the target is unchanged. The experiment is described as follows: qHTS for Inhibitors of the Aldehyde Dehydrogenase Family (ALDH1A3) Primary screen (AID 2061315).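 Also: plate controls were DMSO vehicle for no effect and reference inhibitor for full effect.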
The nature of experiment [5]: BET inhibitor-based combinations targeting novel dependencies in MECOM-rearranged (r) AML: SET-2 cell line (AID 2202231).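 Also: plate controls were DMSO treated cells for no effect and wells without cells for full effect; nearly all actives have a fitted effect of over 35% in size.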 Conditions: SET-2 AML cells viability, CellTiter-Glo luminescence, 48 h; viability: hits give low values, series mostly up to about 46 µM. A digest of the protocol:
(§1)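 A 48 hr incubation preceded viability reading by CellTiter-Glo, with 15 min room-temperature development. Dose series had 11 points; normalization used DMSO and empty wells; AUC was computed and mean-centered per line as Z-AUC.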

A short description of experiment [6]: BET inhibitor-based combinations targeting novel dependencies in MECOM-rearranged (r) AML: HNT-34 cell line (AID 2202234).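 Also: plate controls were vehicle wells for no effect and cell-free wells for full effect; nearly all actives have a fitted effect of over 35% in size.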 In a few lines: (§2)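 Each compound is tested in an 11-point concentration series against 500 seeded cells/well for 48 hr. The luminescent viability signal is normalized to DMSO and blank wells, then reduced to AUC and a cell-line-centred Z-AUC.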

Experiment [7] is described as follows: BET inhibitor-based combinations targeting novel dependencies in MECOM-rearranged (r) AML: AML-191 cell line (AID 2202236;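 also: plate controls were vehicle wells for no effect and wells without cells for full effect; nearly all actives have a fitted effect of over 35% in size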). A digest of the protocol:
as §1

Experiment [8] is described as follows: BET inhibitor-based combinations targeting novel dependencies in MECOM-rearranged (r) AML: MV-4-11 cell line (AID 2202233). Also: potency is read from the fitted curve at half-maximal effect; nearly all actives have a fitted effect of over 45% in size. In a few lines: as §2
The nature of experiment [9]: BET inhibitor-based combinations targeting novel dependencies in MECOM-rearranged (r) AML: UCSD-AML1 cell line (AID 2202235).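 Also: series mostly up to about 46 µM; plate controls were DMSO vehicle wells for no effect and blank wells for full effect; nearly all actives have a fitted effect of over 40% in size.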 A digest of the protocol: as §2

Several values for one entry are separate records, joined by “and”; a condition that tells them apart may be missing. Equal entries are not always repeated. Inconclusive results are not listed. Unmarked numbers belong to inactive results. Activity calls are given as the source filed them. Calls follow the shape of the dose curve; as a rule, active = well fitted curve in the direction sought with a large enough effect; inconclusive = small, poorly fitted or top-dose-only effect, or another doubt; inactive = no such curve, though single readings can be large; an effect the other way counts as inactive or inconclusive.

Chain of Cellular tumor antigen p53 (Homo sapiens) (P04637 whole entry, looked up): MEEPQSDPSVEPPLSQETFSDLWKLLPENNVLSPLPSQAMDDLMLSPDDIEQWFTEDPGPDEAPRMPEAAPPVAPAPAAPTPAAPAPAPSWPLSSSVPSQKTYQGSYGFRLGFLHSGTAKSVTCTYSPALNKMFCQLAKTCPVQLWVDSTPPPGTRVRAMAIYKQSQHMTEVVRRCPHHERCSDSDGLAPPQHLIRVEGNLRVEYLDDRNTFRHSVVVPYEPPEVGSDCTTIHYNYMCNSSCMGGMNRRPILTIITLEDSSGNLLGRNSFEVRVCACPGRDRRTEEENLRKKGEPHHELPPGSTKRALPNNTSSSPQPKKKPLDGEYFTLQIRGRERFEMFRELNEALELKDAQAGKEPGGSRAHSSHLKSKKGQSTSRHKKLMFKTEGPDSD

Broadly, the viability is a per cent measure of how many cells are alive, often set against a control. Turning to `O=C(O)C(=O)c1cn(Cc2ccccc2)c2ccc(-c3ccc(OC(F)(F)F)cc3)cc12`, the activation in [1] is -6.9% and -6.21%. For the same compound, the Potency entry in experiment [2], in [3], in experiment [4], in experiment [6] and in experiment [7] was “inactive” in each case. In addition, the viability in experiment [5] is 98.6%.

On to `Cc1c(C(=O)Nc2cccc(C(F)(F)F)c2)cc(-c2ccccc2)n1CCCN1CCOCC1`, for which the activation in [1] was -17.9% and -8.11%. Moreover, the Potency entry in experiment [2], in experiment [3], in [4] and in [9] was “inactive” throughout. Also, the Potency in [8] is 20.9 µM (active).

As for `O=C(N1CCCCC1Cc1ccccc1)n1cc(-c2ccc(-c3ccccc3)cc2)nn1` (stereo not drawn), the activation in [1] is 1.43%. Moreover, the Potency result in experiment [2], in experiment [3] and in [4] was “inactive” throughout.

Consider `CC1(C)C(=O)N(c2ccc(C#N)c(C(F)(F)F)c2)C(=O)N1CCCCO`, for which the activation in experiment [1] was -17.7%. Besides, the Potency result in experiment [2], in experiment [3] and in experiment [4] was “inactive” throughout.

In the case of `CC[C@H](O)[C@@H](C)[C@H]1O[C@@H]1C[C@H](C)/C=C/C=C(\C)[C@H]1OC(=O)C[C@H](O)CC[C@@](C)(O)[C@@H](OC(C)=O)/C=C/[C@@H]1C`, in [1], the Potency is 0.0675 µM (active). The Potency result in [2], in experiment [3] and in experiment [4] was “inactive” in each case.

Take `CC(=O)O[C@@H]1[C@H]2CC[C@H]3[C@@](C)(O)[C@@H]4C[C@H](O)C(C)(C)[C@@]4(O)[C@H](O)C[C@@]13C[C@@]2(C)O`: the activation in experiment [1] is 6.87%. The Potency entry in experiment [2] and in experiment [4] was “inactive” in each case.

Take `CCOC(=O)c1cncn1C(C)c1ccccc1` (stereo not drawn): the activation in experiment [1] was 10% and 2.86%. Moreover, the Potency result in experiment [2], in [3] and in [4] was “inactive” each time.

For the compound `CC1=CC(=O)[C@@H](O)[C@@]2(C)C1C[C@H]1OC(=O)[C@H](O)[C@@]3(O)[C@@H](C)[C@@H](O)[C@H](O)C2[C@@]13C` (stereo partly drawn), the Potency in experiment [1] was 14.8 µM (active). In addition, the Potency result in experiment [2] and in experiment [4] was “inactive” in each case.

`O=C1C[C@@H]2OCC=C3CN4CC[C@]56c7ccccc7N1[C@H]5[C@H]2[C@H]3C[C@H]46`: the activation in experiment [1] was -3.57%. Besides, the Potency result in experiment [2] and in experiment [4] was “inactive” each time.

Turning to `CC(C)(C)NC[C@H](O)c1ccc(O)cc1Cl`, the activation in experiment [1] was -6.33%. For the same compound, the Potency entry in experiment [2] and in experiment [4] was “inactive” in each case.

`C=C(C)[C@@]12O[C@@H]1[C@@]1(C)C(=C[C@H]2O)CC[C@@H](O)[C@@H]1C`: in experiment [1], the activation is 8.4%. The Potency result in experiment [2] and in [4] was “inactive” each time.

As to `CC(C)(O)/C=C/C(=O)[C@](C)(O)[C@H]1[C@H](O)C[C@@]2(C)[C@@H]3CC=C4[C@@H](C[C@H](O)C(=O)C4(C)C)[C@]3(C)C(=O)C[C@]12C`, the Potency in [1] was 4.65 µM (active). Moreover, the Potency result in [2] and in experiment [4] was “inactive” throughout.

With `CCCCCCC1C(=O)O[C@H](C)[C@H](NC(=O)c2cccc(NC=O)c2O)C(=O)O[C@@H](C)[C@@H]1OC(=O)CC(C)C` (stereo partly drawn), the activation in experiment [1] was -5.67%. The Potency result in experiment [2] and in experiment [4] was “inactive” throughout.

On to `CCN1C[C@]2(COC)CC[C@H](O)[C@@]34C5C[C@@H]6[C@@H](OC)C[C@@](OC(C)=O)(C5[C@@H]6OC(C)=O)[C@H]([C@H](OC)C23)[C@@H]14` (stereo partly drawn), for which the activation in [1] was 8.04%. Also, the Potency result in [2] and in experiment [4] was “inactive” in each case.

For the compound `CC[C@@H]1C[C@H]2CC[C@H](O2)[C@H](C)C(=O)O[C@@H](C)C[C@@H]2CC[C@@H](O2)[C@@H](C)C(=O)O[C@H](C)C[C@H]2CC[C@H](O2)[C@H](C)C(=O)O[C@@H](C)C[C@@H]2CC[C@@H](O2)[C@@H](C)C(=O)O1`, the activation in experiment [1] is -13.7%. Also, the Potency result in [2] and in experiment [4] was “inactive” in each case.

As to `Cc1sc2c(c1C)C(c1ccc(Cl)cc1)=NC(CC(=O)OC(C)(C)C)c1nnc(C)n1-2` (stereo not drawn), in [1], the activation was 7.64%. Besides, the Potency entry in experiment [2] and in experiment [4] was “inactive” throughout.

Consider `C=C1C2(C)CC3C(C)(O)C4=CC(=O)OC(C)(C)C4=CCC3(C)C13C(=O)OC(C)C3(O)C2=O` (stereo not drawn), for which the activation in [1] was -0.763%. For the same compound, the Potency entry in experiment [2] and in experiment [4] was “inactive” each time.

For the compound `CCOc1ccc(Oc2ccc(OCc3cc(F)ccc3F)cc2)c(N)c1`, the activation in [1] was 3.57%. Also, the Potency entry in experiment [2] and in experiment [4] was “inactive” in each case.

As to `CCOC(=O)NC(C)(C)Cc1ccc(Cl)cc1`, the activation in [1] was -6.33%. Further, the Potency result in [2] and in experiment [4] was “inactive” throughout.

For the compound `CC12Cc3cn[nH]c3C=C1CCC1C2CCC2(C)C1CCC2(C)O` (stereo not drawn), the activation in experiment [1] is 8.33%. Besides, the Potency result in experiment [2] and in experiment [4] was “inactive” each time.

`COC1=CC(=O)O[C@@H](/C=C/c2ccccc2)C1`: the activation in experiment [1] is -10.7%. Further, the Potency result in experiment [2] and in [4] was “inactive” in each case.

Consider `CC1=CC2OC3CC(O)[C@](C)([C@@]2(C)C(O)C1=O)[C@]31CO1` (stereo partly drawn), for which the Potency in [1] was 21.3 µM (active). Moreover, the Potency result in experiment [2] and in experiment [4] was “inactive” in each case.

Turning to `C=C(C)[C@@]12O[C@@H]1[C@@]1(C)C(=CC2=O)CC[C@@H](OC(C)=O)[C@@H]1C`, in experiment [1], the Potency is 30.1 µM (active). For the same compound, the Potency entry in experiment [2] and in [4] was “inactive” in each case.

`Cc1ccccc1C1=CCN(C)CC1`: the activation in [1] was 1.67%. Also, the Potency result in [2] and in [4] was “inactive” throughout.
